Drawing on PubChem BioAssay (EPA / NIEHS), this text covers AC50 and outcome for five compounds.

Molecules are shown by their SMILES. Several values for one entry are separate records, joined by “and”; a condition that tells them apart may be missing. Equal entries are not always repeated. More than one record can exist for a structure, and the calls need not agree. Activity calls are given as the source filed them. Rule for the calls: active = hit-call score of the fitted dose curve at least 0.9, where 1 is the maximum; inactive = score below 0.9.

Assay [1] can be described thus: BSK_hDFCGF_SRB: Viability Assessment in the BioMAP Diversity Plus: hDFCGF Assay (AID 2283061).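 Note: cells exposed to compound for 24 h before the read.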 The conditions noted are these: primary human foreskin fibroblasts. In a few lines:
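Human foreskin primary fibroblasts were treated with compound and assessed 24 h after dosing. Total protein was measured by sulforhodamine B staining (0.1% SRB after 10% TCA fixation, 560 nm read) as a cytotoxicity marker, with bidirectional fitting against DMSO baseline.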

Read-out in assay [2]: TIMP metallopeptidase inhibitor 1 (TIMP1), TIMP1 (gene 7076)
Description: BSK_hDFCGF_TIMP1: BioMAP Diversity Plus: hDFCGF Assay for TIMP metallopeptidase inhibitor 1 (TIMP1) Biomarker Activity (AID 2283062). Particulars: primary human foreskin fibroblasts; actives raise or lower the signal. In a few lines:
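Primary human foreskin fibroblasts in the hDFCGF system were dosed with compound for 24 h, then TIMP-1 was measured by ELISA. Activity was fitted bidirectionally relative to DMSO control; parallel SRB staining assessed cytotoxicity.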

Read-out in assay [3]: Monokine induced gamma interferon (MIG), CXCL9 (gene 4283)
Description: BSK_hDFCGF_MIG: BioMAP Diversity Plus: hDFCGF Assay for Monokine induced gamma interferon (MIG) Biomarker Activity (AID 2283063). The conditions noted are these: primary human foreskin fibroblasts; actives raise or lower the signal. In a few lines:
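ELISA read-out of MIG from primary human dermal fibroblasts 24 h post-dosing. Gain or loss of signal fitted bidirectionally, DMSO as baseline.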

Read-out in assay [4]: Matrix Metallopeptidase 1 (MMP1), MMP1 (gene 4312)
Description: BSK_hDFCGF_MMP1: BioMAP Diversity Plus: hDFCGF Assay for Matrix Metallopeptidase 1 (MMP1) Biomarker Activity (AID 2283064). The conditions noted are these: primary human foreskin fibroblasts; actives raise or lower the signal. The essentials: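 hDFCGF primary fibroblasts (human foreskin); chemical added; 24 h; MMP1 by ELISA; bidirectional fit vs DMSO.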

Read-out in assay [5]: Vascular cell adhesion molecule 1 (VCAM1), VCAM1 (gene 7412)
Nature of the assay: BSK_hDFCGF_VCAM1: BioMAP Diversity Plus: hDFCGF Assay for Vascular cell adhesion molecule 1 (VCAM1) Biomarker Activity (AID 2283065).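 For AC50: VCAM-1 protein level quantified by ELISA after 24 h chemical exposure.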 Particulars: primary human foreskin fibroblasts; actives raise or lower the signal. In a few lines:
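Primary human foreskin fibroblasts (hDFCGF system) were dosed with chemical and VCAM-1 was measured by ELISA 24 h later. Bidirectional curve fitting used DMSO as negative control and activity baseline.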

Read-out in assay [6]: Plasminogen activator inhibitor-1 (PAI1), SERPINE1 (gene 5054)
Description: BSK_hDFCGF_PAI1: BioMAP Diversity Plus: hDFCGF Assay for Plasminogen activator inhibitor-1 (PAI1) Biomarker Activity (AID 2283066). The conditions noted are these: primary human foreskin fibroblasts; actives raise or lower the signal. In a few lines: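 Primary dermal fibroblasts (human foreskin), hDFCGF system; compound 24 h; PAI-1 by ELISA; bidirectional fit vs DMSO control.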

Read-out in assay [7]: Intercellular Adhesion Molecule 1 (ICAM1), ICAM1 (gene 3383)
Nature of the assay: BSK_KF3CT_ICAM1: BioMAP Diversity Plus: KF3CT Assay for Intercellular Adhesion Molecule 1 (ICAM1) Biomarker Activity (AID 2283067). The conditions noted are these: primary human keratinocytes with fibroblasts; actives raise or lower the signal. In a few lines:
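Human keratinocyte plus foreskin fibroblast primary co-culture was exposed to chemical for 24 h. ICAM-1 was then quantified by ELISA, and the data were fit bidirectionally against DMSO as the negative control and baseline.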

Read-out in assay [8]: Interferon-gamma inducible Protein 10 (IP10), CXCL10 (gene 3627)
Nature of the assay: BSK_KF3CT_IP10: BioMAP Diversity Plus: KF3CT Assay for Interferon-gamma inducible Protein 10 (IP10) Biomarker Activity (AID 2283068). Particulars: primary human keratinocytes with fibroblasts; actives raise or lower the signal. The essentials: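 Human keratinocyte plus foreskin fibroblast primary co-culture exposed to test chemical for 24 h; IP-10 measured by ELISA. Concentration-response fitted bidirectionally against DMSO control as baseline.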

Assay [9] in a line: BSK_KF3CT_SRB: Viability Assessment in the BioMAP Diversity Plus: KF3CT Assay (AID 2283069).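 Note: fitted for both signal gain and loss against DMSO baseline.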 The conditions noted are these: primary human keratinocytes with fibroblasts. In a few lines: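 Keratinocytes co-cultured with foreskin fibroblasts (human primary); chemical added, 24 h; fix 10% TCA, stain 0.1% SRB, A560. Bidirectional fit vs DMSO.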
Read-out in assay [10]: Interleukin-1 alpha (IL1a), IL1A (gene 3552)
Description: BSK_KF3CT_IL1a: BioMAP Diversity Plus: KF3CT Assay for Interleukin-1 alpha (IL1a) Biomarker Activity (AID 2283070). The conditions noted are these: primary human keratinocytes with fibroblasts; actives raise or lower the signal. The essentials: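 Chemicals were dosed onto co-cultured human keratinocytes and foreskin fibroblasts, IL-1a was quantified by ELISA at 24 h, and activity was fitted in both directions relative to DMSO controls.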

Read-out in assay [11]: TIMP metallopeptidase inhibitor 2 (TIMP2), TIMP2 (gene 7077)
Nature of the assay: BSK_KF3CT_TIMP2: BioMAP Diversity Plus: KF3CT Assay for TIMP metallopeptidase inhibitor 2 (TIMP2) Biomarker Activity (AID 2283071). Particulars: primary human keratinocytes with fibroblasts; actives raise or lower the signal. The essentials: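 Cells: human keratinocytes co-cultured with foreskin fibroblasts. Treat with chemical, 24 h. Measure TIMP-2 by ELISA; fit curves bidirectionally vs DMSO baseline.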

Read-out in assay [12]: Transforming growth factor beta 1 (TGFb1), TGFB1 (gene 7040)
Description: BSK_KF3CT_TGFb1: BioMAP Diversity Plus: KF3CT Assay for Transforming growth factor beta 1 (TGFb1) Biomarker Activity (AID 2283072). Particulars: primary human keratinocytes with fibroblasts; actives raise or lower the signal. In a few lines: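 Primary human skin cells (keratinocytes, foreskin fibroblasts) were co-cultured, exposed to test chemical and sampled at 24 h. TGF-b1 levels were measured by ELISA and fitted bidirectionally relative to DMSO.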

Read-out in assay [13]: Matrix Metallopeptidase 9 (MMP9), MMP9 (gene 4318)
Description: BSK_KF3CT_MMP9: BioMAP Diversity Plus: KF3CT Assay for Matrix Metallopeptidase 9 (MMP9) Biomarker Activity (AID 2283074).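 For AC50: MMP9 protein level quantified by ELISA in the co-culture.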 Particulars: primary human keratinocytes with fibroblasts; actives raise or lower the signal. The essentials: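 Human keratinocyte/foreskin fibroblast co-culture; compound added; 24 h; MMP-9 by ELISA; bidirectional fit vs DMSO baseline.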

Read-out in assay [14]: urokinase plasminogen activator (uPA), PLAU (gene 5328)
Description: BSK_KF3CT_uPA: BioMAP Diversity Plus: KF3CT Assay for urokinase plasminogen activator (uPA) Biomarker Activity (AID 2283075). The conditions noted are these: primary human keratinocytes with fibroblasts; actives raise or lower the signal. In a few lines: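 ELISA readout of uPA, analyzed for signal gain or loss relative to DMSO, from a human primary keratinocyte–foreskin fibroblast co-culture measured 24 h after chemical treatment.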

Read-out in the next assay: CD40, CD40 (gene 958)
Description: BSK_LPS_CD40: BioMAP Diversity Plus: LPS Assay for CD40 Biomarker Activity (AID 2283076). The conditions noted are these: primary human HUVEC with PBMC; actives raise or lower the signal. The essentials: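 Primary human umbilical vein endothelial cells co-cultured with peripheral blood mononuclear cells, LPS-stimulated, were dosed with chemical and read 24 h later. CD40 levels were measured by ELISA and fitted bidirectionally against DMSO as negative control and baseline.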

Read-out in assay [15]: E-selectin (Homo sapiens) (UniProt P16581)
Nature of the assay: BSK_LPS_Eselectin: BioMAP Diversity Plus: LPS Assay for Eselectin Biomarker Activity (AID 2283077). The conditions noted are these: primary human HUVEC with PBMC; actives raise or lower the signal. In a few lines:
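Human umbilical vein endothelial cells co-cultured with peripheral blood mononuclear cells under LPS stimulation; E-selectin measured by ELISA 24 h after chemical dosing. Activity fitted bidirectionally against DMSO as negative control and baseline.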

Read-out in assay [16]: Interleukin-8 (IL8), CXCL8 (gene 3576)
Nature of the assay: BSK_LPS_IL8: BioMAP Diversity Plus: LPS Assay for Interleukin-8 (IL8) Biomarker Activity (AID 2283078). Particulars: primary human HUVEC with PBMC; actives raise or lower the signal. In a few lines:
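Human umbilical vein endothelial cells co-cultured with PBMC were stimulated with LPS; IL-8 levels were measured by ELISA 24 h after chemical dosing. Activity was fitted bidirectionally against DMSO as negative control and baseline.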

Assay [17] is described as follows: BSK_LPS_SRB: Viability Assessment in the BioMAP Diversity Plus: LPS Assay (AID 2283079).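 Note: total protein by sulforhodamine B absorbance as a cytotoxicity measure; measured one day after compound addition; fitted in both directions against DMSO so loss or gain of signal counts.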 Particulars: primary human HUVEC with PBMC. The essentials:
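Human umbilical vein endothelial cells co-cultured with PBMC (LPS system) were dosed for 24 h. Total protein was stained with 0.1% sulforhodamine B after 10% TCA fixation, read at 560 nm, and fitted bidirectionally against DMSO baseline.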

Read-out in assay [18]: Interleukin-1 alpha (IL1a), IL1A (gene 3552)
Nature of the assay: BSK_LPS_IL1a: BioMAP Diversity Plus: LPS Assay for Interleukin-1 alpha (IL1a) Biomarker Activity (AID 2283080). The conditions noted are these: primary human HUVEC with PBMC; actives raise or lower the signal. The essentials:
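Human umbilical vein endothelial cells co-cultured with peripheral blood mononuclear cells were LPS-stimulated and exposed to test chemicals for 24 h. IL-1 alpha was quantified by ELISA, with bidirectional curve fitting against DMSO as the negative control and baseline.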

Read-out in assay [19]: C-C motif chemokine 2 (Homo sapiens) (UniProt P13500)
Description: BSK_KF3CT_MCP1: BioMAP Diversity Plus: KF3CT Assay for Monocyte Chemoattractant Protein 1 (MCP1/CCL2) Biomarker Activity (AID 2283073). Particulars: primary human keratinocytes with fibroblasts; actives raise or lower the signal. The essentials: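 Human keratinocyte plus foreskin fibroblast primary co-culture exposed to chemical for 24 h. MCP-1 levels measured by ELISA. Bidirectional curve fitting relative to DMSO negative control as baseline.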

E-selectin (Homo sapiens), sequence (P16581 whole entry, looked up): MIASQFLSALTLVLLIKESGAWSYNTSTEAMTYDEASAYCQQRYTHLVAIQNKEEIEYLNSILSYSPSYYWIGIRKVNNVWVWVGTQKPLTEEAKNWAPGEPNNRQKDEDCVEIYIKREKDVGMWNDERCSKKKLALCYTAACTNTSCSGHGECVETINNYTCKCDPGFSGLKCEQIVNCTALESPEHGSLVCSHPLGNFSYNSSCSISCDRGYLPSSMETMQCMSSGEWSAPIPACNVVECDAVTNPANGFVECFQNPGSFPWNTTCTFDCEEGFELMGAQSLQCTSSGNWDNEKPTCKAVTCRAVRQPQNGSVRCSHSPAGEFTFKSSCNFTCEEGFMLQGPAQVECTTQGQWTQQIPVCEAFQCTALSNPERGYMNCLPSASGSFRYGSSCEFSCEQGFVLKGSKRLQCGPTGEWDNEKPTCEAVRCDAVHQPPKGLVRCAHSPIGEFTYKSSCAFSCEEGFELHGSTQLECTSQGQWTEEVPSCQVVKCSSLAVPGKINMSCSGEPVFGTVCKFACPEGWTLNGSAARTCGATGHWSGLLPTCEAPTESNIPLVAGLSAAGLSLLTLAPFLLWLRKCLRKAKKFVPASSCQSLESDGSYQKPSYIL

The term AC50 denotes the concentration at which the activity in the assay is half-maximal. Take `CC(C)(c1ccccc1)c1ccc(O)cc1`: the AC50 is 33.8 µM (active) in assay [1]; 32 µM (active) in [2]; 39 µM (active) in assay [3]; 32.8 µM (active) in [4]; 34.7 µM (active) in assay [5]; 32.2 µM (active) in [6]. Moreover, the AC50 was 36.9 µM (active) in assay [7]; 35.9 µM (active) in assay [8]; 33.1 µM (active) in [9]; 31.2 µM (active) in [10]; 34.3 µM (active) in [11]; 34.5 µM (active) in [12]. Also, the AC50 was 31.4 µM (active) in [13]; 31.5 µM (active) in [14]; 32.5 µM (active) with CD40, CD40 (gene 958); 36.7 µM (active) in assay [15]; 35.3 µM (active) in assay [16]; 33.1 µM (active) in assay [17]. Moreover, the AC50 in assay [18] is 36.3 µM (active).

For `Oc1c(Cl)c(Cl)c(Cl)c(Cl)c1Cl`, the AC50 is 7.08 µM (active) and 12.4 µM (active) in assay [1]; 13.7 µM (active) in assay [2]; 4.29 µM (active) in [3]; 33.1 µM (active) in [4]; 10.2 µM (active) and 9.72 µM (active) in [6]; 10.2 µM (active) and 16.6 µM (active) in assay [7]. For the same compound, the AC50 in assay [8] is 12.9 µM (active) and 20 µM (active); in [9], 6.37 µM (active); in assay [10], 20 µM (active); in assay [11], 2.02 µM (active) and 17.3 µM (active); in assay [12] it was 15 µM (active); in assay [13], 6.97 µM (active) and 6.46 µM (active). Moreover, the half-maximal activity concentration (AC50) was 27.4 µM (active) in [14]; 10.2 µM (active) and 15.2 µM (active) in the assay with CD40, CD40 (gene 958); 27.1 µM (active) in assay [15]; 33.1 µM (active) in assay [16]; 15.1 µM (active) and 26.4 µM (active) in assay [17]; 34.4 µM (active) in assay [18]. Also, the result in [2], in assay [4], in assay [9], in assay [10], in assay [12] and in assay [14] was inactive. Also, the result in [15], in assay [16] and in assay [18] was inactive.

For `O=C(NC(=O)c1c(F)cccc1F)Nc1cc(Cl)c(OC(F)(F)C(F)F)c(Cl)c1`, the outcome in [1], in assay [2], in assay [3], in assay [4], in assay [5] and in assay [6] was inactive. Further, the outcome in assay [7], in assay [8], in assay [9], in assay [10], in assay [11] and in assay [12] was inactive. The outcome in [13] is “inactive”; in assay [14] it was “inactive”; with CD40, CD40 (gene 958), “inactive”; in [15], “inactive”; in assay [16], “inactive”; in assay [17], “inactive”. In addition, the outcome in assay [18] was inactive.

For the compound `C=CC(N)=O`, the outcome in [1], in [2], in assay [3], in [4], in assay [5] and in assay [6] was inactive. For the same compound, the result in [7], in [8], in assay [9], in [10], in assay [11] and in assay [12] was inactive. The outcome is “inactive” in assay [13]; “inactive” in [14]; “inactive” with CD40, CD40 (gene 958); “inactive” in assay [15]; “inactive” in assay [16]; “inactive” in assay [17]. For the same compound, the outcome in assay [18] was inactive.

On to `Cc1ccccc1CO[C@@H]1C[C@@]2(C(C)C)CC[C@]1(C)O2`, for which the outcome in [1], in assay [2], in [3], in assay [4], in assay [5] and in [6] was inactive. Further, the outcome in assay [7], in assay [8], in assay [9], in assay [10], in [11] and in [12] was inactive. Moreover, the outcome in assay [19] is “inactive”; in assay [13], “inactive”; in assay [14] it was “inactive”; with CD40, CD40 (gene 958), “inactive”; in [15] it was “inactive”; in assay [16] it was “inactive”. In addition, the outcome in assay [17] and in [18] was inactive.
